LASV entry inh: inhibitors of Lassa virus binding or cell entry | Lassa virus pseudotype entry inhibition, cell reporter | Potency, µM (series often up to 37.9 µM), actives largely listed as inhibitors | 300,000 tested, 1.2% active; calls by dose curve; tested in HEK293 cells; also: nearly all actives have a fitted effect of over 50% in size
HCMV inh: human cytomegalovirus inhibition. 410,000 tested, 4.5% active. AID 1259415. HFF cells, HCMV-luciferase reporter, 72 h; hits give low values. activity change, negative = inhibition, % at 57.5 µM; in the data active = activity change below about -60%; inconclusive = no clear call, values can overlap the other calls; inactive = above about -39%
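Luciferase read-out from HCMV-luciferase-infected HFFs (MOI 1 PFU/cell) 72 h post infection at 37C; compounds added after 16 h cell attachment; activity normalized between buffer-only basal and Salinomycin (10uM) inhibitor controls.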
HCV inh: HCV inhibition; Huh7.5.1 HCVcc-Cre infection, luciferase reporter, 44 h; Potency, µM (highest dose often 41.8 µM), usual class: inhibitors; 340,000 tested, 3.4% active; AID 651820; active = well fitted inhibition curve with a large enough effect; inconclusive = small, poorly fitted or top-dose-only effect, or another doubt; inactive = no such curve, though single readings can be large or run the other way
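Antiviral activity was scored by luciferase reporter output from cells infected with HCVcc-Cre (~0.5 moi) in presence of compound, 44 h infection period, cells seeded 1,000/well 4 h prior.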
FMDV antiviral: antivirals against foot and mouth disease virus; 410,000 tested, 1.2% active; FMDV antiviral cell-based qHTS; AID 1159524; Potency, µM (top dose mostly 57.9 µM), actives largely listed as inhibitors; calls by dose curve; tested in HEK293T cells; also: read-out not given here; nearly all actives have a fitted effect of over 45% in size
Marburg entry inh: Marburg virus entry inhibition; Marburg virus pseudotyped entry inhibition, cell reporter; Potency, µM (doses to about 37.8 µM), hits mostly inhibitors; 300,000 tested, 1.8% active; calls by dose curve; tested in HEK293 cells
Each line names hits and unclear results; the compound was inactive in the other large screens. Hits are enriched below; roughly 7.9% of the tested compounds scored in any of these assays.

COc1ccc(C(CNC(=O)C(C)c2ccc3cc(OC)ccc3c2)N(C)C)cc1 (stereo unspecified)	LASV entry inh inconclusive, Marburg entry inh inconclusive
Cc1ccc(CNC(=O)CCc2nc(-c3cccs3)no2)cc1	HCMV inh -74.5 (no result: LASV entry inh, Marburg entry inh)
COc1ccc(Cl)cc1NC(=O)CN(c1cccc(C)c1C)S(=O)(=O)c1ccccc1	HCMV inh -62 (no result: HCV inh)
CCOC(=O)C(C(=O)NCCCN1CCOCC1)C1CCCCC1 (stereo unspecified)	HCMV inh -105
CCc1cc2c(=O)n(Cc3ccco3)c(SCC(=O)NC3CCS(=O)(=O)C3)nc2s1 (stereo unspecified)	none
CCOC(=O)Nc1ccc2c(c1)C(=NO)c1ccccc1-2	HCV inh inconclusive
Nc1nccc(NCCSCc2ccccc2)n1	HCV inh inconclusive, Marburg entry inh inconclusive
Cc1cc(C(F)(F)F)n2nc(-c3cccs3)cc2n1	Marburg entry inh inconclusive
O=C(CCc1ccc(S(=O)(=O)NC2CCCCC2)cc1)NCc1ccccn1	none
CCOC(=O)C1=C(C)N=c2s/c(=C\c3ccc(OCC(=O)O)cc3)c(=O)n2C1c1ccc(OC(C)C)cc1 (stereo unspecified)	FMDV antiviral 40µM, Marburg entry inh inconclusive
CCOC(=O)c1c(-c2ccccc2)csc1NC(=O)CSc1nc(N)cc(N)n1	HCMV inh -66.6, HCV inh 12.6µM, FMDV antiviral 17.8µM, Marburg entry inh inconclusive
O=C(Nc1ccc(NC(=O)C2CC2)nc1)c1ccco1	LASV entry inh inconclusive, Marburg entry inh inconclusive
CCN(CC)S(=O)(=O)c1ccc2oc(C(=O)Nc3ccc(OC)cc3OC)c(C)c2c1	LASV entry inh 6.5µM, Marburg entry inh inconclusive
COc1ccc(C(CC(=O)N2CCOCC2)c2c(OC)cc(OC)c3ccc(=O)oc23)cc1 (stereo unspecified)	none (no result: LASV entry inh, Marburg entry inh)
CCN(CC)S(=O)(=O)c1cccc(NC(=O)CN(C)Cc2cccc(OC)c2)c1	LASV entry inh 11µM, HCMV inh inconclusive, HCV inh inconclusive, FMDV antiviral inconclusive, Marburg entry inh 23µM
COc1ccc(CCn2c(C3CCCCC3)nc3c(c(=O)c4ccccc4n3C)c2=O)cc1	HCV inh 3.55µM, FMDV antiviral inconclusive (no result: LASV entry inh, Marburg entry inh)
CN(C)c1ccc(C(=O)c2ccc(N(C)C)c3ccccc23)cc1	LASV entry inh 0.25µM, HCMV inh -80, HCV inh 11µM, Marburg entry inh inconclusive
Cc1ccc(NC(=O)c2ccc(OCC3CCCO3)cc2)nc1 (stereo unspecified)	LASV entry inh inconclusive, FMDV antiviral inconclusive, Marburg entry inh inconclusive
Cc1c(CN2CCC(CO)(CCOc3ccccc3)CC2)[nH]c2c(Cl)cccc12	HCV inh 14µM (no result: LASV entry inh, Marburg entry inh)
CCCc1cc(=O)oc2cc(OC3CCCCC3=O)ccc12 (stereo unspecified)	HCV inh inconclusive (no result: LASV entry inh, Marburg entry inh)
NC(=O)c1ccc(NC(=O)Nc2ccc3c(c2)OCO3)cc1	none (no result: LASV entry inh, Marburg entry inh)
CN1CCN(C(=O)Nc2cccc(Cl)c2)c2cccnc21	none (no result: HCV inh)
Cc1ccc(Cl)cc1N1CCN(CCCNC(=O)c2nnc(Cc3cccc(Cl)c3)o2)CC1	LASV entry inh inconclusive, HCMV inh -102, FMDV antiviral inconclusive, Marburg entry inh inconclusive (no result: HCV inh)
COc1cc(-c2cnc3c(NC=O)cc(-c4cccc(C(F)(F)F)c4)cn23)cc(OC)c1OC	HCMV inh -67, FMDV antiviral 20µM (no result: LASV entry inh, HCV inh, Marburg entry inh)
CN(C)c1ncnc2c1ncn2C1OC(CO)C(O)C1O (stereo unspecified)	LASV entry inh inconclusive, HCV inh 4.5µM, Marburg entry inh inconclusive
CC(C)CC(=O)Nc1ccc2c(c1)OCO2	LASV entry inh inconclusive, Marburg entry inh inconclusive
O=C(NCC(c1cccs1)N1CCOCC1)c1cn(-c2ccccc2)nc1-c1ccccc1 (stereo unspecified)	HCV inh inconclusive, Marburg entry inh 13µM
CS(=O)(=O)NCCCNc1ccc(C(F)(F)F)cc1[N+](=O)[O-]	none (no result: LASV entry inh, Marburg entry inh)
CCCCCCCCN1C(=O)[C@@H](CC(=O)N2CCN(C(=O)c3ccco3)CC2)C[C@@]2(C(=O)OC)C1=C[C@H](C(C)(C)C)O[C@@H]2C	none (no result: LASV entry inh, HCV inh, FMDV antiviral, Marburg entry inh)
Cc1ccsc1C(=O)NCCC(c1ccccc1)c1ccccc1	LASV entry inh inconclusive, Marburg entry inh 13µM
Cc1cc2n(n1)C(c1ccccc1)Nc1ccccc1-2 (stereo unspecified)	LASV entry inh inconclusive, HCV inh 25.1µM
COc1ccc(NC(=S)NC(C)c2ccncc2)cc1OC (stereo unspecified)	HCMV inh inconclusive

High-throughput results from PubChem.
